# Experimental data as given in the supplement of paper PMC6555819.
# Tests used:
# Test in all cases: PBM binding z-score (relative to random genomic background probes); higher = stronger binding; sequences stand for … in GC…GCGATTGACAGCGTAGAATGAAGG
# [1] = tested on: FXR:RXRa (NR concentration 270 nM, RXRa partner concentration 90 nM)
# Summary of the method: (§1)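 Probes were double-stranded and carried 34-nt variable regions with direct-repeat seeds, single-nucleotide variants, half-site ablations and random human genomic background sequences, printed on custom Agilent 4×180K protein-binding microarrays. Arrays were incubated 1 h with ligand-free nuclear receptor dimers in PBS pH 7.4, 2% milk, 0.02% Triton X-100, 1 mM DTT, 0.2 mg/mL BSA and 0.4 mg/ml salmon testes DNA. Antibodies against each partner (one per run) detected binding, and scanned fluorescence was regression-normalized. Binding z-scores use the random background probes as reference.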
# [2] = tested on: LXRa:RXRa (NR concentration 270 nM, RXRa partner concentration 90 nM)
# Summary of the method: as §1
# [3] = tested on: LXRa homodimer (NR concentration 270 nM)
# Summary of the method: as §1
# [4] = tested on: LXRb:RXRa (NR concentration 270 nM, RXRa partner concentration 90 nM)
# Summary of the method: as §1
# [5] = tested on: LXRb homodimer (NR concentration 270 nM)
# Summary of the method: as §1
# [6] = tested on: PPARa:RXRa (NR concentration 270 nM, RXRa partner concentration 90 nM)
# Summary of the method: as §1
# [7] = tested on: PPARg:RXRa (NR concentration 180 nM, RXRa partner concentration 90 nM)
# Summary of the method: as §1
# [8] = tested on: PPARg:RXRa 270nM:90nM, anti-RXR (NR concentration 270 nM, RXRa partner concentration 90 nM)
# Summary of the method: as §1
# [9] = tested on: PPARg:RXRa 30nM:10nM, anti-RXR (NR concentration 30 nM, RXRa partner concentration 10 nM)
# Summary of the method: as §1
# [10] = tested on: PPARg:RXRa 90nM:30nM, anti-RXR (NR concentration 90 nM, RXRa partner concentration 30 nM)
# Summary of the method: as §1
# [11] = tested on: PPARg:RXRa DBDmut IVT, anti-RXR (DBD mutation: RXRa K156A/R161A, NR concentration 270 nM, RXRa partner concentration 90 nM)
# Summary of the method: as §1
# [12] = tested on: PPARg:RXRa IVT, anti-PPARg (NR concentration 270 nM, RXRa partner concentration 90 nM)
# Summary of the method: as §1
# [13] = tested on: PPARg DBDmut:RXRa IVT, anti-PPARg (DBD mutation: PPARg1 K132A/R137A, NR concentration 270 nM, RXRa partner concentration 90 nM)
# Summary of the method: as §1
# [14] = tested on: PPARg DBDmut IVT, anti-PPARg (DBD mutation: PPARg1 K132A/R137A, NR concentration 270 nM)
# Summary of the method: as §1
# [15] = tested on: PPARg homodimer (NR concentration 180 nM)
# Summary of the method: as §1
# [16] = tested on: PXR:RXRa (NR concentration 270 nM, RXRa partner concentration 90 nM)
# Summary of the method: as §1
# [17] = tested on: PXR homodimer (NR concentration 270 nM)
# Summary of the method: as §1
# [18] = tested on: RARa:RXR (NR concentration 270 nM, RXRa partner concentration 90 nM)
# Summary of the method: as §1
# [19] = tested on: RARa homodimer (NR concentration 270 nM)
# Summary of the method: as §1
# [20] = tested on: RARb:RXRa (NR concentration 270 nM, RXRa partner concentration 90 nM)
# Summary of the method: as §1
Sequence,PBM binding z-score [1],PBM binding z-score [2],PBM binding z-score [3],PBM binding z-score [4],PBM binding z-score [5],PBM binding z-score [6],PBM binding z-score [7],PBM binding z-score [8],PBM binding z-score [9],PBM binding z-score [10],PBM binding z-score [11],PBM binding z-score [12],PBM binding z-score [13],PBM binding z-score [14],PBM binding z-score [15],PBM binding z-score [16],PBM binding z-score [17],PBM binding z-score [18],PBM binding z-score [19],PBM binding z-score [20]
ATATGTAGGTTAAGGGTCATCCAGGTTGGTTCGC,4.92,5.03,2.83,4.66,1.61,6.89,12.2,10.6,11.2,12.3,7.61,8.22,4.43,2.04,4.33,5.87,2.5,6.77,2.63,3.99
AGAACGAGGGCCCGCTGAGTTGATAGCAGAGTAG,-0.807,-1.1,-0.871,-1.53,-1.19,-1.78,-0.00223,-1.4,-0.848,-1.55,-0.75,-0.481,-0.976,-0.618,-1.15,-0.97,-1.05,-1.3,-1.68,-0.616
TATACAGGGTCACAGGCCAGAGTACGAATGTCGA,7.56,5.94,2.06,4.84,2.2,6.06,8.05,6.76,3.77,5.75,2.88,5.43,2.95,3.73,3.45,4.32,0.522,5.21,1.31,4.8
TCACATAGGTAAATGCTAGGTGAAAGTCCGATCT,0.401,0.564,-0.036,0.378,-0.343,1.03,0.475,1.83,3.11,2.49,2.22,1.12,0.19,-0.0289,-0.198,0.34,-0.0319,0.692,-0.153,0.251
CCGACTGGGGCATTAGGTTACCATAAGCCAGCCC,-0.253,0.617,-0.377,0.144,-1.38,1.12,2.09,2.4,0.389,1.44,4.18,4.74,1.31,-0.339,0.243,-0.496,-0.542,0.173,-0.742,0.848
CCTACTGGGCCATTCAGAGGTAATTGATCATATG,-0.331,-0.32,-0.381,-0.312,-0.992,0.524,0.262,0.25,-0.481,-0.189,3.91,3.26,-0.325,-0.711,-0.319,-0.537,-0.389,-0.179,-0.252,0.178
CCTACAGGGTCAGCTAGGCCAGAGTAGGGACGGC,4.39,2.61,-0.714,1.7,-0.84,4.2,2.56,2.7,0.464,1.31,0.563,1.44,-0.42,-1.17,1.25,1.92,-0.627,2.68,-0.295,4.03
